This is an account of results in PubChem BioAssay (NCI).

The panel holds about 79,000 compounds, 15% with a hit somewhere; the sample as a whole holds those more often. A number with no mark means an inactive call. Activity calls are given as the source filed them. Rule as the data show it: active = growth inhibition above about 70%; inactive = the rest.

A short description of experiment [1]: NCI Yeast Anticancer Drug Screen. Data for the rad50 strain (AID 155).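 Also: 0% = growth of vehicle-only cultures of the same strain.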 The conditions noted are these: S. cerevisiae rad50 strain growth inhibition, active compounds read high. The gist of the method:
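Cells are treated with compound, grown, and their growth is then scored against vehicle-only cultures of the same repair-deficient yeast strain.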

Experiment [2] is described as follows: NCI Yeast Anticancer Drug Screen. Data for the mec2-1 strain (AID 157). The conditions noted are these: S. cerevisiae mec2-1 strain, active compounds read high. The gist of the method:
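Yeast mec2-1 mutant treated with compound. Readout: growth inhibition vs vehicle controls.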

The nature of experiment [3]: NCI Yeast Anticancer Drug Screen. Data for the sgs1 mgt1 strain (AID 161).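 Also: 0% = growth of cultures given vehicle only.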 The conditions noted are these: S. cerevisiae sgs1 mgt1 strain, active compounds read high. The gist of the method:
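Genetically altered yeast, compound exposure, growth inhibition relative to vehicle.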

Experiment [4] is described as follows: NCI Yeast Anticancer Drug Screen. Data for the cln2 rad14 strain (AID 165).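 Also: 0% = growth equal to vehicle treated cultures.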 The conditions noted are these: S. cerevisiae cln2 rad14 strain, active compounds read high. The procedure, abridged: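 cln2 rad14 yeast strain; compound exposure; growth inhibition read vs vehicle controls.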
Experiment [5] in a line: NCI Yeast Anticancer Drug Screen. Data for the bub3 strain (AID 167). The conditions noted are these: S. cerevisiae bub3 mutant strain, active compounds read high. The gist of the method:
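Part of a panel of yeast mutants defective in DNA damage repair or cell cycle regulation. Each strain is grown with compound, and inhibition is calculated relative to solvent-treated cultures.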

A short description of experiment [6]: NCI Yeast Anticancer Drug Screen. Data for the mlh1 rad18 strain (AID 175). The conditions noted are these: S. cerevisiae mlh1 rad18 strain growth inhibition, active compounds read high. The gist of the method:
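Yeast w/ defined DNA-repair lesions; compound exposure; growth vs vehicle controls → % inhibition.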

Setting [7] is: at 5.0 µM (retest, dose inferred, filed as 0.5).
The mark [8] stands for this setting: at 50.0 µM (retest, dose inferred, filed as 5.0).

With `CCOc1ccc(N=Nc2c(C)nn(C(=S)SC)c2OCC)cc1`, the growth inhibition in experiment [1] (setting [7]) is 10%; in experiment [1] (setting [8]), 54%; in experiment [1] (at 50.0 µM), 99.3% (active); in experiment [2] (setting [7]) it was -7%; in experiment [2] (setting [8]) it was 61%; in experiment [2] (at 50.0 µM) it was 99.7% (active). Moreover, the growth inhibition is 4% in experiment [3] (setting [7]); 74% (active) in experiment [3] (setting [8]); 99.2% (active) in experiment [3] (at 50.0 µM); -13% in experiment [4] (setting [7]); 27% in experiment [4] (setting [8]); 99.5% (active) in experiment [4] (at 50.0 µM). Further, the growth inhibition was -17% in experiment [5] (setting [7]); 72% (active) in experiment [5] (setting [8]); 99.3% (active) in experiment [5] (at 50.0 µM); -24% in experiment [6] (setting [7]); 73% (active) in experiment [6] (setting [8]); 99.5% (active) in experiment [6] (at 50.0 µM).

For the compound `CN1C(=S)C(=N)OC1c1ccccc1F` (stereo not given), the growth inhibition is 7% in experiment [1] (setting [7]); 91% (active) in experiment [1] (setting [8]); 84.3% (active) in experiment [1] (at 50.0 µM); 16% in experiment [2] (setting [7]); 97% (active) in experiment [2] (setting [8]); 75.3% (active) in experiment [2] (at 50.0 µM). Further, the growth inhibition in experiment [3] (setting [7]) is 7%; in experiment [3] (setting [8]), 98% (active); in experiment [3] (at 50.0 µM), 85.6% (active); in experiment [4] (setting [7]), -2%; in experiment [4] (setting [8]), 82% (active); in experiment [4] (at 50.0 µM), 33.4%. Moreover, the growth inhibition was 10% in experiment [5] (setting [7]); 99% (active) in experiment [5] (setting [8]); 89.2% (active) in experiment [5] (at 50.0 µM); -13% in experiment [6] (setting [7]); 96% (active) in experiment [6] (setting [8]); 84.8% (active) in experiment [6] (at 50.0 µM).

For `Cc1ccc(C(C)(C)c2ccc(C(=O)O)cc2)cc1`, the growth inhibition in experiment [1] (setting [7]) was -4%; in experiment [1] (setting [8]), -14%; in experiment [1] (at 50.0 µM), 25.1%; in experiment [2] (setting [7]) it was 3%; in experiment [2] (setting [8]), 4%; in experiment [2] (at 50.0 µM), 10.2%. Further, the growth inhibition in experiment [3] (setting [7]) was -3%; in experiment [3] (setting [8]) it was 0%; in experiment [3] (at 50.0 µM), 42.5%; in experiment [4] (setting [7]), 1%; in experiment [4] (setting [8]), -10%; in experiment [4] (at 50.0 µM) it was -12.7%. The growth inhibition in experiment [5] (setting [7]) was -6%; in experiment [5] (setting [8]), -8%; in experiment [5] (at 50.0 µM) it was -2.5%; in experiment [6] (setting [7]), 1%; in experiment [6] (setting [8]), -7%; in experiment [6] (at 50.0 µM) it was 8.9%.

With `COc1ccc(CN2CCCN(Cc3ccc(OC)cc3OC)C2c2cc(Cl)cc(Cl)c2O)c(OC)c1`, the growth inhibition was 10% in experiment [1] (setting [7]); 52% in experiment [1] (setting [8]); 73.8% (active) in experiment [1] (at 50.0 µM); 16% in experiment [2] (setting [7]); 93% (active) in experiment [2] (setting [8]); 33.3% in experiment [2] (at 50.0 µM). Further, the growth inhibition in experiment [3] (setting [7]) was -10%; in experiment [3] (setting [8]), 75% (active); in experiment [3] (at 50.0 µM), 76.2% (active); in experiment [4] (setting [7]), -2%; in experiment [4] (setting [8]) it was 35%; in experiment [4] (at 50.0 µM), 30.9%. Moreover, the growth inhibition in experiment [5] (setting [7]) was 3%; in experiment [5] (setting [8]) it was 79% (active); in experiment [5] (at 50.0 µM), 3.9%; in experiment [6] (setting [7]), 27%; in experiment [6] (setting [8]), 94% (active); in experiment [6] (at 50.0 µM), 61.4%.

In the case of `CCCCCCCCCCN(CCCCCCCCCC)C(=O)COc1c2cc(C(C)(C)C)cc1Cc1cc(C(C)(C)C)cc(c1OCC(=O)N(CCCCCCCCCC)CCCCCCCCCC)Cc1cc(C(C)(C)C)cc(c1OCC(=O)N(CCCCCCCCCC)CCCCCCCCCC)Cc1cc(C(C)(C)C)cc(c1OCC(=O)N(CCCCCCCCCC)CCCCCCCCCC)C2`, the growth inhibition in experiment [1] (setting [7]) is 98% (active); in experiment [1] (setting [8]), 92% (active); in experiment [1] (at 50.0 µM), 85.8% (active); in experiment [2] (setting [7]), 98% (active); in experiment [2] (setting [8]), 95% (active); in experiment [2] (at 50.0 µM), 89.3% (active). Further, the growth inhibition is 99% (active) in experiment [3] (setting [7]); 95% (active) in experiment [3] (setting [8]); 89% (active) in experiment [3] (at 50.0 µM); 98% (active) in experiment [4] (setting [7]); 94% (active) in experiment [4] (setting [8]); 87.3% (active) in experiment [4] (at 50.0 µM). Besides, the growth inhibition was 99% (active) in experiment [5] (setting [7]); 94% (active) in experiment [5] (setting [8]); 87.8% (active) in experiment [5] (at 50.0 µM); 97% (active) in experiment [6] (setting [7]); 92% (active) in experiment [6] (setting [8]); 84.8% (active) in experiment [6] (at 50.0 µM).

Turning to `c1cc2c(c3c1CN(C1CCCCC1)CO3)OCN(C1CCCCC1)C2`, the growth inhibition was 2% in experiment [1] (setting [7]); 19% in experiment [1] (setting [8]); -11% in experiment [1] (at 50.0 µM); 4% in experiment [2] (setting [7]); 10% in experiment [2] (setting [8]); -29.6% in experiment [2] (at 50.0 µM). Also, the growth inhibition in experiment [3] (setting [7]) is 6%; in experiment [3] (setting [8]), 16%; in experiment [3] (at 50.0 µM), 32.1%; in experiment [4] (setting [7]) it was -12%; in experiment [4] (setting [8]), 16%; in experiment [4] (at 50.0 µM) it was -27.2%. Also, the growth inhibition in experiment [5] (setting [7]) is 5%; in experiment [5] (setting [8]), 28%; in experiment [5] (at 50.0 µM), 65%; in experiment [6] (setting [7]), 6%; in experiment [6] (setting [8]), 10%; in experiment [6] (at 50.0 µM), 12.4%.

Take `CCCCCCCCCCCCCCCCN`: the growth inhibition is 98% (active) in experiment [1] (setting [7]); 97% (active) in experiment [1] (setting [8]); 99% (active) in experiment [1] (at 50.0 µM); 20% in experiment [2] (setting [7]); 99% (active) in experiment [2] (setting [8]); 99.4% (active) in experiment [2] (at 50.0 µM). The growth inhibition in experiment [3] (setting [7]) is 99% (active); in experiment [3] (setting [8]), 98% (active); in experiment [3] (at 50.0 µM) it was 99.2% (active); in experiment [4] (setting [7]), 54%; in experiment [4] (setting [8]), 97% (active); in experiment [4] (at 50.0 µM) it was 98.8% (active). The growth inhibition in experiment [5] (setting [7]) was 98% (active); in experiment [5] (setting [8]), 98% (active); in experiment [5] (at 50.0 µM) it was 98.8% (active); in experiment [6] (setting [7]), 98% (active); in experiment [6] (setting [8]), 98% (active); in experiment [6] (at 50.0 µM), 98.7% (active).

For the compound `COc1cc(OC)c(C/C=C/c2ccccc2)cc1O`, the growth inhibition in experiment [1] (setting [7]) was 27%; in experiment [1] (setting [8]), 73% (active); in experiment [1] (at 50.0 µM), 10.2%; in experiment [2] (setting [7]) it was 21%; in experiment [2] (setting [8]) it was 71% (active); in experiment [2] (at 50.0 µM), -15.6%. In addition, the growth inhibition in experiment [3] (setting [7]) is 20%; in experiment [3] (setting [8]) it was 75% (active); in experiment [3] (at 50.0 µM), 16.3%; in experiment [4] (setting [7]) it was 16%; in experiment [4] (setting [8]), 49%; in experiment [4] (at 50.0 µM) it was 19.6%. The growth inhibition was 29% in experiment [5] (setting [7]); 86% (active) in experiment [5] (setting [8]); -27.8% in experiment [5] (at 50.0 µM); 30% in experiment [6] (setting [7]); 93% (active) in experiment [6] (setting [8]); 89.3% (active) in experiment [6] (at 50.0 µM).

On to `CCC(C)CNCCCCCNc1cc(OC)cc2cccnc12` (stereo not given), for which the growth inhibition was 37% in experiment [1] (setting [7]); 67% in experiment [1] (setting [8]); 45.5% in experiment [1] (at 50.0 µM); 35% in experiment [2] (setting [7]); 62% in experiment [2] (setting [8]); 43.9% in experiment [2] (at 50.0 µM). Moreover, the growth inhibition in experiment [3] (setting [7]) is 38%; in experiment [3] (setting [8]) it was 87% (active); in experiment [3] (at 50.0 µM), 66.5%; in experiment [4] (setting [7]), 47%; in experiment [4] (setting [8]), 57%; in experiment [4] (at 50.0 µM), 48.2%. Also, the growth inhibition is 39% in experiment [5] (setting [7]); 75% (active) in experiment [5] (setting [8]); 90.3% (active) in experiment [5] (at 50.0 µM); 29% in experiment [6] (setting [7]); 53% in experiment [6] (setting [8]); 70.3% (active) in experiment [6] (at 50.0 µM).

Turning to `Cc1ncn(-c2ccccc2O)c1C`, the growth inhibition in experiment [1] (setting [7]) is -3%; in experiment [1] (setting [8]), 7%; in experiment [1] (at 50.0 µM) it was -10.3%; in experiment [2] (setting [7]) it was -8%; in experiment [2] (setting [8]) it was -20%; in experiment [2] (at 50.0 µM), 8.05%. Besides, the growth inhibition was -7% in experiment [3] (setting [7]); -14% in experiment [3] (setting [8]); -28.7% in experiment [3] (at 50.0 µM); -2% in experiment [4] (setting [7]); -8% in experiment [4] (setting [8]); 31.7% in experiment [4] (at 50.0 µM). Further, the growth inhibition in experiment [5] (setting [7]) was -3%; in experiment [5] (setting [8]), -27%; in experiment [5] (at 50.0 µM), -5.75%; in experiment [6] (setting [7]), -9%; in experiment [6] (setting [8]), 9%; in experiment [6] (at 50.0 µM), -28.3%.
